Data reported in PubChem BioAssay (NCATS).
Several values for one entry are separate records, joined by “and”; a condition that tells them apart may be missing. Identical values can stand only once. Results filed as inconclusive are left out. Activity calls are given as the source filed them. Unless noted, the call rests on the fitted dose curve; in most records, active means well fitted curve in the direction sought with a large enough effect; inconclusive means small, poorly fitted or top-dose-only effect, or another doubt; inactive means no such curve, though single readings can be large; an effect the other way counts as inactive or inconclusive.

Assays:
[1] = Cytotoxicity counterscreen for NFkB agonists and antagonists (AID 624476); further: potency means the concentration at half of the fitted maximal effect
[2] = qHTS Assay for Identification of Small Molecule Agonists for NFkB Signaling Pathway. (AID 624478);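 further: compounds tested together with TNF alpha at its EC50 of 10 pM; 0% is about no effect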
Summary of the method: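 Cells carrying an NFkB response element-driven beta-lactamase gene are co-treated with compound and 10 pM TNF alpha for 5 h, and reporter activity is then read as 460 and 530 nm fluorescence.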

[3] = qHTS Assay for Identification of Small Molecule Antagonists for NFkB Signaling Pathway. (AID 624479; calls by dose curve;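 further: pathway stimulated with TNF alpha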; further: potency means the concentration at half of the fitted maximal effect)
[4] = Cell Proliferation Assay against the TMD8 Cell Line (AID 651645); conditions: TMD8 DLBCL cell line proliferation/viability; at 46.1 µM (top of the series);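 further: cells exposed to compound for 48 h before reading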
Summary of the method: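 TMD8 ABC DLBCL cells, 500 per well in phenol red-free RPMI with 5% FBS, were treated with compound by pin transfer and incubated 48 hours at 37C, 5% CO2. Viability was read by CellTiter-Glo luminescence, normalised to DMSO (100%) and 9.2 uM bortezomib (0%).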

[5] = Cell Proliferation Assay against the HBL1 Cell Line (AID 651646); conditions: HBL1 DLBCL cells; at 46.1 µM (top of the series);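 further: cells exposed to compound for 48 h before reading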
Summary of the method: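 Luminescent ATP read-out (CellTiter-Glo) after 48 h compound exposure of HBL1 cells at 37 °C; percent activity was scaled between DMSO as 100% and 9.2 uM bortezomib (final) as 0%.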

[6] = Cell Proliferation Assay against the TMD8 Cell Line (Caspase readout at 16 hrs) (AID 651712); further: potency means the concentration at half of the fitted maximal effect
Summary of the method: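 Apoptotic response of TMD8 cells was judged from caspase 3/7 activation following a 16 hour compound incubation at 37 °C. Luminescent signal was converted to percent activity, with DMSO set as 0% and 9.2 uM final bortezomib as 100%.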

[7] = Cell Proliferation Assay against the TMD8 Cell Line (Caspase readout at 8 hrs) (AID 651713); further: potency means the concentration at half of the fitted maximal effect
Summary of the method: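 Percent activity derived from Caspase-Glo signal, DMSO set to 0% and bortezomib (9.2 uM final) to 100%. TMD8 cells were exposed to compound for 8 h in RPMI with 5% FBS.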

[8] = qHTS of Nrf2 Activators: LOPAC Validation (AID 624149); further: 0% is about no effect
Summary of the method: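 ARE reporter activation measured in AREc32 firefly luciferase cells after 24 hr compound exposure; Steady-Glo luminescence.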

[9] = HTS Assay for Allosteric Antagonists of the Human D2 Dopamine Receptor: Hit Validation in HTRF (AID 624455);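 further: stable D1 dopamine receptor cell line scored for blocking the D1 response; on the % scale 0 is the no-effect control and ±100 the full control effect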
Summary of the method: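 Signal from an HTRF read-out in D1-expressing stable cells gave hit activity as inhibition of the D1 response.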

SMILES	Potency [1]	outcome [2]	Potency [3]	viability (% of control) [4]	viability, percent of control [5]	Potency [6]	Potency [7]	outcome [8]	outcome [9]
NC(=O)Nc1cc(-c2cccc(F)c2)sc1C(=O)N[C@H]1CCCNC1	1.32 µM (active)	inactive	14.9 µM (active)	5.07%	19.6%	0.0418 µM (active)	–	–	–
COC(=O)[C@]12CCC(C)(C)C[C@@H]1[C@@H]1C(=O)C=C3[C@@]4(C)C=C(C#N)C(=O)C(C)(C)[C@@H]4CC[C@@]3(C)[C@]1(C)CC2	1.32 µM (active)	inactive	0.595 µM (active)	–	–	–	–	–	–
CNC(=O)c1cc(Oc2ccc(NC(=O)Nc3cc(C(C)(C)C)nn3-c3ccc4ncccc4c3)c(F)c2)ccn1	2.64 µM (active)	inactive	0.0421 µM (active)	2.72%	58.7%	inactive	–	–	–
Cn1c2cc(S(C)=O)sc2c2cnn(Cc3cccc(N)c3)c(=O)c21 (stereo not given)	inactive	inactive	16.8 µM (active)	110%	93.3%	inactive	inactive	–	–
COc1ccc(C=Cc2cc(OC)c(OC)c(OC)c2)cc1O	inactive	inactive	inactive	0.872%	20.5%	0.0015 µM (active)	–	–	–
CC1(C)OC2=C(C(=O)c3ccccc3C2=O)[C@H](NCc2ccccc2)[C@H]1O	5.26 µM (active)	inactive	3.75 µM (active)	5.62%	6.45%	inactive	–	–	–
COc1cc2c(Oc3ccc(-c4cnc(Nc5ccc(F)cc5)n(C)c4=O)cc3F)ccnc2cc1OCCCN1CCOCC1	29.6 µM (active)	inactive	18.8 µM (active)	1.34%	1.76%	16.6 µM (active)	–	–	–
CC(C)[C@H](C(=O)Nc1ccc(C(=O)NO)cc1)c1ccccc1	18.7 µM (active)	inactive	inactive	0.267%	0.0861%	0.166 µM (active)	–	–	–
Cc1cnc(-c2cnc(NCCNc3ccc(C#N)cn3)nc2-c2ccc(Cl)cc2Cl)[nH]1	inactive	inactive	14.9 µM (active)	9.76%	22.7%	–	–	–	–
C[C@]1(CO)CN(c2cc(C(=O)Nc3ccc4c(c3)-c3c(c(C(N)=O)nn3-c3ccc(F)cc3)CC4)c(Cl)cn2)C[C@@]1(C)CO	inactive	inactive	5.95 µM (active)	18.6%	23.3%	14.8 µM (active)	16.6 µM (active)	–	–
O=c1c2ccccc2nc2n1CCc1c-2[nH]c2ccccc12	–	–	–	–	–	–	–	inactive	inactive
N#Cc1c(O)c2c(-c3ccc(-c4ccccc4O)cc3)csc2[nH]c1=O	inactive	inactive	inactive	112%	114%	inactive	inactive	–	–
O=C(O)c1ccc2cc(-c3ccc(O)c(C45CC6CC(CC(C6)C4)C5)c3)ccc2c1	0.118 µM (active)	inactive	14.9 µM (active)	2.27%	1.91%	–	–	–	–
COc1cc2c(Oc3ccc(NC(=O)C4(C(=O)Nc5ccc(F)cc5)CC4)cc3F)ccnc2cc1OCCCN1CCOCC1	16.6 µM (active)	inactive	16.8 µM (active)	2.25%	3.9%	inactive	–	–	–
CN(C)CC=CC(=O)Nc1cc2c(Nc3ccc(F)c(Cl)c3)ncnc2cc1O[C@H]1CCOC1	29.6 µM (active)	inactive	13.3 µM (active)	0.0294%	1.34%	–	–	–	–
O=C(C=Cc1cccnc1)NCCCCC1CCN(C(=O)c2ccccc2)CC1	inactive	inactive	inactive	7.31%	53.4%	inactive	inactive	–	–
CC(=O)OCCN1C(=O)c2c(C)nc3ccc(S(=O)(=O)N4CCOCC4)cc3c2C1=O	inactive	inactive	inactive	94.5%	105%	inactive	inactive	–	–
CC(C)c1ccccc1Cc1cc(C(=O)Nc2ccc(S(=O)(=O)c3ccccc3C(C)(C)C)cc2)c(O)c(O)c1O	14.8 µM (active)	inactive	13.3 µM (active)	9.33%	21.6%	6.62 µM (active)	–	–	–
Nc1ccccc1NC(=O)c1ccc(CNc2nccc(-c3cccnc3)n2)cc1	14.8 µM (active)	inactive	0.15 µM (active)	2.31%	4.64%	20.9 µM (active)	inactive	–	–
C#Cc1cccc(Nc2ncnc3cc(OC)c(OCCCCCCC(=O)NO)cc23)c1	2.64 µM (active)	inactive	16.8 µM (active)	-0.46%	1.91%	0.148 µM (active)	–	–	–
Nc1cc(C(F)(F)F)c(-c2cc(N3CCOCC3)nc(N3CCOCC3)n2)cn1	0.935 µM (active)	inactive	inactive	3.22%	16.8%	2.09 µM (active)	20.9 µM (active)	–	–
CC(C)C[C@H](NC(=O)CNC(=O)c1cc(Cl)ccc1Cl)B(O)O	0.0743 µM (active)	inactive	0.0084 µM (active)	4.52%	5.36%	–	–	–	–

SMILES	Potency [1]	outcome [2]	Potency [3]	viability (% of control) [4]	viability, percent of control [5]	Potency [6]	Potency [7]	outcome [8]	outcome [9]
CC=C1NC(=O)[C@H]2CSSCCC=C[C@H](CC(=O)N[C@H](C(C)C)C(=O)N2)OC(=O)[C@H](C(C)C)NC1=O	0.0935 µM (active)	inactive	inactive	4.33%	3.6%	–	–	–	–
O=C(NCCS(=O)(=O)c1ccc(C(F)(F)F)cn1)c1ccc(Cl)cc1	inactive	inactive	inactive	96.1%	92%	inactive	inactive	–	–
C1Cc2[nH]nc(-c3nn[nH]n3)c2C1	inactive	inactive	inactive	103%	91.7%	inactive	inactive	–	–
Cc1[nH]nc2ccc(-c3cncc(OC[C@@H](N)Cc4ccccc4)c3)cc12	4.69 µM (active)	inactive	0.168 µM (active)	-0.774%	4.82%	1.32 µM (active)	2.35 µM (active)	–	–
O=C(O)[C@H](Cc1c[nH]c2ccccc12)N1C(=O)c2ccccc2C1=O	inactive	inactive	inactive	104%	130%	inactive	inactive	–	–
Cc1cccc(C=NNc2cc(N3CCOCC3)nc(OCCc3ccccn3)n2)c1	inactive	inactive	21.1 µM (active)	0.274%	0.729%	–	–	–	–
Cc1ccc(-c2ncn(-c3ccc(Nc4nccc(-c5cccc(N6CCOCC6)c5)n4)cc3)n2)cn1	0.935 µM (active)	inactive	0.237 µM (active)	0.9%	0.21%	0.0105 µM (active)	–	–	–
CCN1CCN(Cc2ccc(-c3cc4c(N[C@H](C)c5ccccc5)ncnc4[nH]3)cc2)CC1	33.2 µM (active)	inactive	16.8 µM (active)	1.56%	1.9%	16.6 µM (active)	–	–	–
Nc1ccccc1NC(=O)c1ccc(CNC(=O)OCc2cccnc2)cc1	inactive	inactive	inactive	4.84%	4.18%	–	inactive	–	–
Nc1nc(Nc2ccc(S(N)(=O)=O)cc2)nn1C(=O)c1c(F)cccc1F	9.35 µM (active)	inactive	0.473 µM (active)	6.19%	49.5%	5.26 µM (active)	14.8 µM (active)	–	–
CC[C@@H]1C(=O)N(C)c2cnc(Nc3ccc(C(=O)NC4CCC(N5CCN(CC6CC6)CC5)CC4)cc3OC)nc2N1C(C)C (stereo not given in full)	13.2 µM (active)	inactive	5.3 µM (active)	3.58%	4.22%	–	26.4 µM (active)	–	–
CN1CCN(c2ccc3nc(-c4c(N)c5c(F)cccc5[nH]c4=O)[nH]c3c2)CC1	16.6 µM (active)	inactive	0.421 µM (active)	-0.299%	0.538%	–	18.7 µM (active)	–	–
COc1cc2ncnc(Nc3ccc(F)c(Cl)c3)c2cc1NC(=O)C=CCN1CCCCC1	20.9 µM (active)	inactive	16.8 µM (active)	-0.755%	0.0432%	–	23.5 µM (active)	–	–
CN1CC[C@@H](c2c(O)cc(O)c3c(=O)cc(-c4ccccc4Cl)oc23)[C@@H](O)C1	0.132 µM (active)	inactive	0.0149 µM (active)	-0.0054%	41.8%	–	0.0743 µM (active)	–	–
O=C(C=Cc1c(C(=O)O)[nH]c2cc(Cl)cc(Cl)c12)Nc1ccccc1	inactive	inactive	inactive	103%	112%	inactive	inactive	–	–
Nc1nc(-c2nn(Cc3ccccc3F)c3ncccc23)nc(N)c1N1CCOCC1	inactive	inactive	inactive	–	–	inactive	inactive	–	–
CC(C)(C)c1cnc(CSc2cnc(NC(=O)C3CCNCC3)s2)o1	0.166 µM (active)	inactive	0.0473 µM (active)	3.42%	36.4%	–	0.0935 µM (active)	–	–
C[C@@H]1CN(CC(=O)Nc2ccc3c(c2)Cc2cccc(-c4cc(=O)cc(N5CCOCC5)o4)c2S3)C[C@H](C)O1	inactive	inactive	inactive	26.2%	56.7%	–	23.5 µM (active)	–	–
CCCCN1CCC(CNC(=O)c2c3n(c4ccccc24)CCCO3)CC1	inactive	inactive	inactive	–	93.7%	inactive	inactive	–	–
CC[C@@H]1C(=O)N(C)c2cnc(Nc3ccc(C(=O)NC4CCN(C)CC4)cc3OC)nc2N1C1CCCC1	16.6 µM (active)	inactive	13.3 µM (active)	4.43%	5.81%	1.18 µM (active)	29.6 µM (active)	–	–
CC(C)c1ccc(Cn2ccc3c4c(N)nc(NC5CC5)nc4ccc32)cc1	9.35 µM (active)	inactive	16.8 µM (active)	1.25%	1.62%	–	6.62 µM (active)	–	–
O=C(NC1CCNCC1)c1[nH]ncc1NC(=O)c1c(Cl)cccc1Cl	209 nM (active) and 296 nM (active)	inactive	33.5 nM (active) and 66.8 nM (active)	1.51% and 1.72%	45.8% and 42.8%	0.118 µM (active)	332 nM (active) and 264 nM (active)	–	–
